Compound activity deposited in PubChem by National Center for Advancing Translational Sciences (NCATS).
HT1080 IDH1KD tx: qHTS for induction of synthetic lethality in tumor cells producing 2HG: qHTS for the HT-1080-IDH1KD cell line. HT-1080 IDH1 knockdown viability, ATP luminescence, 48 h. Potency, µM (series often up to 46.1 µM), without a hit: top-dose activity, negative = toxicity, actives largely listed as cytotoxic. 360,000 tested, 2% active. AID 686971, 2013;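 also: potency is read from the fitted curve at half-maximal effect; 0% = DMSO wells and -100% = cell-free medium wells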
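In this qHTS, HT-1080 cells depleted of IDH1 are exposed for 48 h at 37 °C to compound titrations. Toxicity is scored from CellTiter-Glo luminescence, with DMSO as full viability and medium alone as none.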
DT40 TDP1 CPT: qHTS for Inhibitors of human tyrosyl-DNA phosphodiesterase 1 (TDP1): qHTS in cells in presence of CPT | Potency, µM (top dose mostly 46.2 µM), for the others: at the top dose activity change, negative = growth inhibition, usual class: inhibitors | chicken DT40 Tdp1-/-;hTDP1 cells + 20 nM CPT, ATP luminescence, 48 h | AID 686979, 2013 | 420,000 tested, 12% active; also: potency is read from the fitted curve at half-maximal effect; nearly all actives have a fitted effect of over 55% in size
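Cell growth measured by CellTiter-Glo luminescence after a minimum 48 h, 37 C compound exposure with 20 nM CPT in Tdp1-knockout DT40 cells stably expressing hTDP1, seeded 400/well; qHTS titration format.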
HT1080-NT tox: qHTS for induction of synthetic lethality in tumor cells producing 2HG: qHTS for the HT-1080-NT fibrosarcoma cell line | Potency, µM (highest dose often 46.1 µM), inactives show top-dose activity, negative = less viability, hits mostly cytotoxic | 360,000 tested, 1.6% active | HT-1080-NT fibrosarcoma viability, CellTiter-Glo ATP luminescence, 48 h | AID 686970, 2013;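 also: NT is the 2HG producing partner of a matched IDH1 knockdown line; potency is read from the fitted curve at half-maximal effect; 0% = DMSO-treated cells and -100% = media-only wells without cells; nearly all actives have a fitted effect of over 55% in size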
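HT-1080-NT; 750 cells/well; 5% FBS RPMI; 48 h compound, 37 degrees C; CellTiter-Glo luminescence; curve fitting and curve-class assignment.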
TDP1 cell noCPT: qHTS for Inhibitors of human tyrosyl-DNA phosphodiesterase 1 (TDP1): qHTS in cells in absence of CPT; DT40 Tdp1-/- hTDP1 cells, no CPT, ATP luminescence, 48 h; Potency, µM (top dose mostly 46.2 µM), for the others: top-dose activity change, negative = growth inhibition, hits mostly inhibitors; 420,000 tested, 15% active; also: potency is read from the fitted curve at half-maximal effect; nearly all actives have a fitted effect of over 55% in size
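DT40 Tdp1-/-;hTDP1 cells, no CPT (DMSO vehicle only), 400 cells/well; compounds pin-transferred; ≥48 hr, 37 °C; CellTiter-Glo 30 min RT dark, luminescence read.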
ALOX12 inh: Primary qHTS assay for inhibitors of human arachidonate 12S-lipoxygenase (ALOX12): Round 2. Polyunsaturated fatty acid lipoxygenase ALOX12 (Homo sapiens), P18054. purified 12hLO, xylenol orange hydroperoxide absorbance. Potency, µM (top dose mostly 108 µM), for inactives: top-dose activity change, negative = inhibition, usual class: inhibitors. 580,000 tested, 1.1% active; also: potency is read from the fitted curve at half-maximal effect
Target sequence (P18054 whole entry, looked up): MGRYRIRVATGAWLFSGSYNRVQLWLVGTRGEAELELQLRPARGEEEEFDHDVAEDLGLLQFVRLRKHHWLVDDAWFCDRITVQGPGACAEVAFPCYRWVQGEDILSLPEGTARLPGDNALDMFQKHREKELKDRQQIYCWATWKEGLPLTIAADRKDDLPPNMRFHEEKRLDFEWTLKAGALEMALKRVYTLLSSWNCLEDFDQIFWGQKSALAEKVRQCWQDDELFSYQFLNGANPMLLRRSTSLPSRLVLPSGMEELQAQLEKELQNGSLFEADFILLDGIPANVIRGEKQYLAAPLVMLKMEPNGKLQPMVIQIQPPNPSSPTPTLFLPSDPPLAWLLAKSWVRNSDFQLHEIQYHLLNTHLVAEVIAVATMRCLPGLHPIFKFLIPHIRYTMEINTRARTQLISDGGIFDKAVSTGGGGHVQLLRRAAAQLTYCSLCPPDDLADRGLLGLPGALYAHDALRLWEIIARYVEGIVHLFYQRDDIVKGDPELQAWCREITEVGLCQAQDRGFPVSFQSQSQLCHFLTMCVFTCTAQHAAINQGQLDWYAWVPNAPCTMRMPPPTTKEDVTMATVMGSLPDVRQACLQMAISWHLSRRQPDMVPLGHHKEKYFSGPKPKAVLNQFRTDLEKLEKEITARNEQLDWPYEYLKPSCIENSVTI
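Purified human 12hLO (150 nM final) in 25 mM Hepes, 0.01% Triton X-100, pH 7.0 was preincubated 15 min at room temperature with compound. Then 40 uM arachidonic acid was added, 30 min. Hydroperoxide was read by Fe-XO absorbance ratio 573/405 nm.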
IL-1B inflam inh: qHTS for Inhibitors of Inflammasome Signaling: IL-1-beta AlphaLISA Primary Screen; THP-1 LPS/ATP IL-1B secretion, AlphaLISA, 16 h; stronger effect = lower value; activity change, % at 57.5 µM; 360,000 tested, 4.7% active; in the data active = activity change below about -50%; inconclusive = mostly about -30% to -49%
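THP-1 cells pretreated 1 hr with compounds (up to 57.5 uM final), then stimulated with LPS (250 ng/mL final) plus ATP (1.25 mM final); secreted IL-1B measured by AlphaLISA after 16 hr, decreased signal indicating inhibition.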
Starred values were filed as active, the others as inactive; ? = inconclusive; . = not tested or not shown; ! = not active in a repeat; [ ] = another dose, or the depositor's remark. Only a selection was taken, and hits are over-represented in it overall. Unless noted, calls follow the shape of the dose curve; as a rule, active = well fitted curve in the direction sought with a large enough effect; inconclusive = small, poorly fitted or top-dose-only effect, or another doubt; inactive = no such curve, though single readings can be large; an effect the other way counts as inactive or inconclusive. Unless noted, % is scaled to controls: 0 for no effect and ±100 for the full control effect.

SMILES	HT1080 IDH1KD tx	DT40 TDP1 CPT	HT1080-NT tox	TDP1 cell noCPT	ALOX12 inh	IL-1B inflam inh
CCOc1ccc(N2CC(C(=O)Nc3cc(C)ccn3)CC2=O)cc1 (configuration not stated)	.	.	.	.	-21%	.
CC(C)Nc1ccc(Nc2ccnc3cc4ccccc4cc23)cc1	5.2µM*	8.2µM*	?	7.3µM*	?	-107*
O=C(CCNS(=O)(=O)c1ccccc1)NCCCSc1ccccc1	5%	7.3µM*	-2%	18µM*	77%	13
COc1cc2nc(N3CCOCC3)nc(NC3CC3)c2cc1OC	0%	13µM*	1%	13µM*	.	.
CCCCn1c(CCNC(=O)CCC)nc2ccccc21	4%	-24%	11%	?	17%	-5
CNC(=S)N/N=C/c1ccc(-c2ccc(Cl)c([N+](=O)[O-])c2)o1	11%	8.2µM*	-4%	9.2µM*	-19%	-54*
Cn1ncc(Cl)c1C(=O)NCc1ccc(Cl)cc1	-5%	?	-1%	8.2µM*	-14%	26
Cc1ccc(-c2noc3ncnc(NCCC(C)C)c23)cc1	.	.	.	.	7%	.
Cc1cc(CN2CCCCCCn3c(nnc3-c3ccc(F)cc3)CC2)n(C)n1	.	.	.	.	13%	.
Cc1ccc(F)cc1NC(=O)CSc1nnc(CNC(=O)c2ccco2)n1C	-9%	-19%	-5%	-8%	-9%	20
Cc1nnc(SCC(=O)N2N=C(c3ccc(Cl)cc3)CC2c2ccco2)[nH]c1=O (configuration not stated)	-20%	15µM*	-6%	?	?	?
CC1Cc2ccccc2N1C(=O)CSc1nn2c(=O)c(C(C)(C)C)nnc2s1 (configuration not stated)	?	?	?	?	0%	-96*
COC(=O)c1cc(OC)c(OC)cc1NC(=O)c1c(-c2ccccc2Cl)noc1C	2%	18µM*	2%	13µM*	1%	7
COc1ccc(C2N=C(N)N=C(N)N2c2ccc(C)cc2)cc1 (configuration not stated)	-16%	6.5µM*	0%	?	-3%	?
FC(F)(F)c1ccccc1Cc1c(-c2cccc(Br)c2)nc2ccc(Br)cn12	20%	?	27%	?	?	0
O=C(NC(=S)Nc1cccc(C(F)(F)F)c1)c1ccc2nonc2c1	6%	?	-6%	?	35µM*	.
O=C(N/N=C/c1cn(Cc2ccccc2)c2ccccc12)c1cc(O)cc(O)c1	?	-14%	-19%	2%	0%	?
O=C(CSc1nnc(-c2ccco2)n1Cc1ccccc1)NCc1ccccc1	8%	-30%	4%	?	8%	-8
CC1CCCCN1c1nnc(NC(=O)Nc2ccccc2C(F)(F)F)s1 (configuration not stated)	.	.	.	.	-34%	.
Cc1cc(N2CCN(c3nc(-c4ccccc4)cs3)CC2)c2ccccc2n1	1%	23µM*	8%	21µM*	5%	?
N#CC(c1ccc([N+](=O)[O-])cc1)C(CC(=O)c1ccccc1)c1ccccc1 (configuration not stated)	-4%	?	-7%	16µM*	-3%	?
COc1cccc(-c2n[nH]c(=O)c3c2C(c2ccc(C(C)(C)C)cc2)n2nnnc2N3)c1 (configuration not stated)	.	.	.	.	-28%	.
Cc1ccc(S(=O)(=O)N2CCN(C(=O)c3ccccc3Cc3ccccc3)CC2)c(C)c1	?	?	-25%	?	-16%	-72*
O=C(O)c1ccccc1-c1c2cc(I)c(=O)c(I)c-2oc2c(I)c(O)c(I)cc12	-21%	?	-24%	?	35µM*!	-10
O=C(c1c[nH]c2ccccc12)N1CCN(C(=O)C2CCCCC2)CC1	.	.	.	.	5%	.
SMILES	HT1080 IDH1KD tx	DT40 TDP1 CPT	HT1080-NT tox	TDP1 cell noCPT	ALOX12 inh	IL-1B inflam inh
O=C(CSc1ccc2nnc(-c3cccc(F)c3)n2n1)NCC1CCCO1 (configuration not stated)	2%	3%	10%	-19%	3.5µM*	11
CCCCCCOc1ccccc1C(N)=O	.	?	.	16µM*	.	.
CC1C/C(=N\NC(=S)NC(C)C)CC(C)(C)C1 (configuration not stated)	8%	10µM*	16%	18µM*	?	59
Cn1cc(C(=O)N/N=C/c2ccc(Br)c([N+](=O)[O-])c2)c2ccccc21	-2%	?	14%	?	0%	.
Cc1ccc(C)c(N2CCN(C(=O)c3cccn3-c3nnc(N4CCCCC4)s3)CC2)c1	.	?	.	15µM*	-14%	.
Cc1ccc(OCC(=O)N2CCCCCC2c2nc(C)no2)cc1 (configuration not stated)	.	.	.	.	32%	.
Cc1ccc(CCC(=O)Nc2ccc([N+](=O)[O-])cc2)o1	-29%	-15%	-20%	?	?	-74*
COCCN1C(=O)N(c2ccccc2)C(=O)C1CC(=O)Nc1cc(OC)cc(OC)c1 (configuration not stated)	5%	-16%	-6%	11%	?	-1
COc1cc(C2c3cc4c(cc3C3OC(=O)C2C3CO)OCO4)cc(OC)c1OC (configuration not stated)	0.016µM*	0.01µM*	0.01µM*	0.016µM*	-3%	50
O=C(N/N=C/C(Br)=C\c1ccccc1)c1n[nH]c2c1CCC2	0.56µM*	0.23µM*	0.32µM*	0.23µM*	-8%	1
COC(=O)c1c(-c2ccccc2)c(-c2ccccc2)nn(C)c1=O	-5%	?	-3%	?	-10%	11
CNC(=O)c1ccc(Nc2nnc(-c3ccc(C)c(S(=O)(=O)NCC4CCCO4)c3)c3ccccc23)cc1 (configuration not stated)	-13%	26µM*	-21%	13µM*	2%	?
COc1c(C)cc(C(=O)C2CCCN(C(=O)c3cc(C)n(C)n3)C2)cc1C (configuration not stated)	-16%	?	-4%	?	-8%	26
